From PubChem BioAssay AID504339 (National Center for Advancing Translational Sciences (NCATS), 2011) come the findings set out here.

The campaign covered roughly 390,000 compounds. About 17,000 (4.4%) were called active. Another 8% or so got no clear call; they are omitted. The call rests on the fitted dose curve; in most records, active means well fitted inhibition curve with a large enough effect; inconclusive means small, poorly fitted or top-dose-only effect; inactive means no such curve, though single readings can be large or run the other way. The sample as a whole holds a higher share of actives than the screen did.
On the % scale 0 is the no-effect control and ±100 the full control effect; potency means the concentration at half of the fitted maximal effect.

Chain of Lysine-specific demethylase 4A (Homo sapiens) (O75164 whole entry, looked up, the tested form may be a part): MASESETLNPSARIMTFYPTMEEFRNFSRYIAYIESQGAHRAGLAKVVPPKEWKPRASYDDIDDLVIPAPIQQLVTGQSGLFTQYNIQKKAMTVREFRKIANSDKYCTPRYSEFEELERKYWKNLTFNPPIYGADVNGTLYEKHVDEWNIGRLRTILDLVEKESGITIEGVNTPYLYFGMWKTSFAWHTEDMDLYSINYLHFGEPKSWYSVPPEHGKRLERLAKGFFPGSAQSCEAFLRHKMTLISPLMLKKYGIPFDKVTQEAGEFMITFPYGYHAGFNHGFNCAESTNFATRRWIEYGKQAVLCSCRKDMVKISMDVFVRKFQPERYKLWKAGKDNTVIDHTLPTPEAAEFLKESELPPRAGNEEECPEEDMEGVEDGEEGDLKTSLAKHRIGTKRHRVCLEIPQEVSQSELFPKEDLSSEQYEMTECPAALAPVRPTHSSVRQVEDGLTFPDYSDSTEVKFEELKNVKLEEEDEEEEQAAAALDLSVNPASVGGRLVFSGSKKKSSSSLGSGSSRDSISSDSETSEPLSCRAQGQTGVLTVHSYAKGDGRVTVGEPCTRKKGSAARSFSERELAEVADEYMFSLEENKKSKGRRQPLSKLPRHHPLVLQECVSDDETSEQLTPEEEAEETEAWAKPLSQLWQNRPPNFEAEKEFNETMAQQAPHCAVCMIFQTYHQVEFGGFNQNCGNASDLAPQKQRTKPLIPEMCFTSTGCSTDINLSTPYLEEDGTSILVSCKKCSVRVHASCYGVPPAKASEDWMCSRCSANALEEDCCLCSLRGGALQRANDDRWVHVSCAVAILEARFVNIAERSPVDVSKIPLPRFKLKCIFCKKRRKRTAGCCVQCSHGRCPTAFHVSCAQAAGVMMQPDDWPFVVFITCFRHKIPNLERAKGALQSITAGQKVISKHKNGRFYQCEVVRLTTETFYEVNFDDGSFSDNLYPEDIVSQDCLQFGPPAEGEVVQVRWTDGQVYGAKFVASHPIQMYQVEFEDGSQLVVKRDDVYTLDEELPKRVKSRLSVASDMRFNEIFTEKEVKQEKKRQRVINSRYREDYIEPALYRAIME

This assay has as its target Lysine-specific demethylase 4A (Homo sapiens) (UniProt O75164). Put plainly: qHTS Assay for Inhibitors of JMJD2A-Tudor Domain. Further: nearly all actives have a fitted effect of over 50% in size. Conditions: AlphaScreen JMJD2A-Tudor / H3K4me3 peptide binding; series mostly up to 114 µM; activity change, negative = inhibition: at the top concentration. From the text: JMJD2A is a jumonji-domain-containing lysine demethylase that uses Fe(II) together with 2-OG to effect oxidative demethylation of histones. Methylation is one of many […] modification that affect epigenetic transcription. […] It is proposed that the functions of JmjD2A binding to the histones, is to maintain marks after they are installed and to spread the modifications by […], establishing a self-propagating cycle for rapid methylation over a large area of chromatin. […] Thus, small molecule targeting of the JMJD2A-tudor domain interaction with its target methylhistone mark is expected to enable sophisticated experiments probing the fine regulatory pathways leading to selective demethylation of a given methyllysine locus based on the methylation state of adjacent histone marks. A quantitative high throughput AlphaScreen has been developed to identify small molecule inhibitors based on a protocol published by NCGC and SGC [4].
Although AlphaScreen has significant advantages with its utility in a variety of epigenetic target assays, the primary screening data provided in this deposition should be used with caution due to the prevalence of screening artifacts. The top compound concentration tested was high (>100uM) in this assay, which increases number of actives and potential artifacts. An AlphaScreen counterscreen is highly recommended to be run against any putative actives to eliminate non-specific artifacts. Alternatively, one can use other AlphaScreen assays in PubChem to filter out promiscuous hits.
[1] Lee, J. et al. Distinct binding modes specify the recognition of methylated histone H3K4 and H4K20 by JMJD2A-tudor. Nat Struct Mol Biol. 15(1); 109-11. 2008. PMID: 18084306
[2] Yasgar, et al. Compound Management for Quantitative High-Throughput Screening. JALA. 2008 Apr;13(2):79-89. PMID: 18496600
[3] Inglese, et al. Quantitative high-throughput screening: a titration-based approach that efficiently identifies biological activities in large chemical libraries. Proc Natl Acad Sci. 1;103(31):11473-8. 2006. PMID: 16864780
[4] Quinn et al. A homogeneous method for investigation of methyl-dependent protein-protein interactions in epigenetics. Nucleic Acids Res., 38(2):e11. 2010. PMID: […]
[5] Baell,Holloway. New substructure filters for removal of pan assay interference compounds (PAINS) from screening libraries and for their exclusion in bioassays. J Med Chem. 53(7):2719-40. 2010. PMID: 20131845
NIH Molecular Libraries Probe Production Network [MLPCN]
NIH Chemical Genomics Center [NCGC]
Structural Genomics Consortium (SGC)
To each well of a 1,536w plate, 2ul of JMJD2A-Tudor (final 100nM) and 1ul biotinylated histone peptide methylated at Lys4 [b-H3(1-18)K4me3] (final 50nM) were added in 1x PBS buffer, pH 7.4, containing 0.01% Tween-20, using a nanoliter dispenser. Formation of a protein-peptide complex proceeded at room temperature for 30 min. A Kalypsys pin-tool transferred 23nl of library compound solution in DMSO to each well. Following a 30 min incubation of the protein-peptide complex with compounds at room temperature, a mixture of 40 µg/mL each streptavidin-coated donor and nickel chelate acceptor AlphaScreen beads (final 10 µg/mL) was added in a 1ul dispense for a final volume of 4ul, followed by a brief centrifugation (1000 rpm, 1 min). Plates were incubated protected from the light for 20 min at room temperature. Microplates were then read on an EnVision multilabel plate reader using the 1,536 plate HTS AlphaScreen aperture (excitation time 80 ms, measurement time 240 ms).
A general note: In qHTS, concentration-response curves come from the screen itself.
Consider `CCOC(=O)NNc1cc(C(F)(F)F)ccn1`, for which the “activity change, negative = inhibition” value was -14.5% (inactive). Consider `CCc1nnc(SCc2c(F)cccc2Cl)c2cc3sccc3n12`, for which the “activity change, negative = inhibition” value was -16.5% (inactive). On the same count and under the same terms, for `Cc1ccc(NC(=S)N(Cc2ccco2)C(C)c2cccs2)cc1` (stereo unspecified) the value was -7.04% (inactive). `NC(=O)C1CCN(C(=O)c2ccc3c(=O)n(Cc4cccc(Br)c4)c(=S)[nH]c3c2)CC1`: the “activity change, negative = inhibition” value was -31.2% (inactive). Turning to `Cc1ccc(N=Nc2c(C)[nH]n(-c3ccccc3)c2=O)cc1`, the Potency was 6.31 µM (active). As for `OCCNc1nc2ccccc2n1-c1ncnc2sc3c(c12)CCC3`, the “activity change, negative = inhibition” value is -15.2% (inactive). Turning to `Cc1ccccc1OCC(=O)Nc1nnc(S(=O)(=O)N2CCCC2)s1`, the “activity change, negative = inhibition” value is -10.3% (inactive). Still for that read-out and setting: the result for `CCOC(=O)C1CCN(CCC(=O)Nc2cccc(C)c2)CC1` reads 4.35% (inactive). Turning to `COc1ccc(C(=O)NC(=O)CSc2nnc(-c3ccco3)n2-c2ccccc2)cc1`, the “activity change, negative = inhibition” value was -4.05% (inactive). Still for that read-out and setting: for `CCOc1ccccc1NC(=O)Cn1c(=O)n(Cc2ccco2)c(=O)c2sc3ccccc3c21` the value was -20.5% (inactive). As to `O=C1Nc2ccc(Br)cc2/C1=N/N=C/C1=C(N2CCOCC2)C(=C\c2ccccc2)/CC1`, the Potency was 5.01 µM (active). For `Cc1ccc2sc(N(Cc3cccnc3)C(=O)C3COc4ccccc4O3)nc2c1C` (stereo unspecified), the “activity change, negative = inhibition” value was -15.6% (inactive). On the same count and under the same terms, for `O=C(CNc1ccc(F)cc1F)NC(=O)NCc1ccco1` the value was -32.2% (inactive).

`Cc1cc(C)cc(NC(c2nnc(-c3cccc(F)c3)o2)c2ccc(F)cc2Cl)c1` (stereo unspecified): the “activity change, negative = inhibition” value was -17.8% (inactive). With `COc1ccc(OC)c(-n2nnc(-c3nc(-c4cc(OC)c(OC)c(OC)c4)no3)c2C)c1`, the “activity change, negative = inhibition” value was -14% (inactive). The same measure, in the same setting: for `Cc1nnc(SCC2=C(C(=O)O)N3C(=O)C(NC(=O)Cn4nc(C)c(Cl)c4C)C3SC2)s1` (stereo unspecified) the value was -6.9% (inactive); for `N#Cc1c(C(F)(F)F)cc(-c2ccc(Cl)cc2)nc1SCC(=O)O`, -19.7% (inactive); for `CCOC(=O)N1CCC(NC(=O)c2cnn(-c3cccc(C)c3)c2C2CCN(C(=O)OC(C)(C)C)CC2)CC1`, -8.41% (inactive).

In the case of `CC1CN(CCOc2ccccc2[N+](=O)[O-])CC(C)O1` (stereo unspecified), the Potency is 22.4 µM (active). Take `CC1C(C)N(C(=O)CCl)c2ccccc2N1C(=O)CCl` (stereo unspecified): the Potency is 28.2 µM (active). For the compound `O=C(O)C1CCN1C1CCCCC1` (stereo unspecified), the Potency was 31.6 µM (active). Take `COC(=O)c1c(NC(=O)c2cc(=O)c3c(C)cc(C)cc3o2)sc2c1CCCC2`: the “activity change, negative = inhibition” value is -0.694% (inactive). Still for that read-out and setting: for `CN(Cc1ccccc1)S(=O)(=O)c1ccc(F)c(C(=O)Nc2cccc(Cl)c2Cl)c1` the value was -7.03% (inactive); for `COc1ccc(N2CC(NS(=O)(=O)c3ccc4ccccc4c3)CC2=O)cc1` (stereo unspecified), -0.687% (inactive); for `CCOc1ccc(CNC(=O)c2cc(=O)[nH]c3ccc(S(=O)(=O)N4CCCCC4)cc23)cc1`, -11.3% (inactive). Same read-out and setting: the result for `CCOC(=O)N1CCc2c(sc3c2c(=O)n(Cc2ccccc2)c(=O)n3CC(=O)Nc2cccc(C)c2)C1` reads -3.97% (inactive).

Take `CC1CCCCN1S(=O)(=O)c1ccc(F)c(C(=O)Nc2ccccc2C(F)(F)F)c1` (stereo unspecified): the “activity change, negative = inhibition” value was 4.28% (inactive). On the same count and under the same terms, for `CC(=O)N1CCCc2cc(S(=O)(=O)Nc3ccc(Cl)cc3F)ccc21` the value was -28.7% (inactive); for `COc1ccc(CCNc2nc(-c3ccc(F)cc3)cc(C(F)(F)F)n2)cc1OC`, 6.14% (inactive).

As for `COc1ccc(OC)c(-n2nnc3c(sc4nc(C)c(Br)c(C)c43)c2=O)c1`, the “activity change, negative = inhibition” value was -12.3% (inactive). Turning to `Cc1cc(NC(=O)C2CCC(CNS(=O)(=O)c3ccc(Br)s3)CC2)ccc1Br` (stereo unspecified), the “activity change, negative = inhibition” value is -1.03% (inactive). `NS(=O)(=O)c1ccc(NC(=O)C(=O)Nc2ccc3nc4n(c(=O)c3c2)CCCCC4)cc1`: the “activity change, negative = inhibition” value is -3.02% (inactive). Still for that read-out and setting: the result for `COc1ccc(-c2cc(NCc3ccc(F)cc3)n3cnnc3n2)cc1` reads -35.8% (inactive). On the same count and under the same terms, the result for `Cc1ccc(O)c(NC(=O)CCS(=O)(=O)c2nc(-c3ccc4c(c3)OCO4)cc(C(F)(F)F)n2)c1` reads -25.6% (inactive); that for `Cc1ccc(-c2cn3c(n2)sc2cc(C(=O)NCCCc4ccccc4)ccc23)cc1`, -4.28% (inactive). The same measure, in the same setting: the result for `CCCCN(CC)CCCNC(=O)Cn1ncc2c([nH]c3ccc(C)cc32)c1=O` reads -26.9% (inactive). For the compound `COc1ccc(S(=O)(=O)NCc2ccc(C(=O)N(C)Cc3ccco3)cc2)cc1`, the “activity change, negative = inhibition” value was -22% (inactive).

Consider `Cc1cc2oc(C(=O)N(Cc3ccc(Cl)cc3)Cc3ccco3)c(C)c2cc1Cl`, for which the “activity change, negative = inhibition” value was -4.86% (inactive). On to `c1ccc2c(CCN3CCNC[C@H]3Cc3cccc4ccccc34)cccc2c1`, for which the Potency was 56.2 µM (active). For `Cc1ccc(NC(=O)c2nc(S(=O)(=O)Cc3cccc(C)c3)ncc2Cl)cc1`, the “activity change, negative = inhibition” value was -31.4% (inactive). On the same count and under the same terms, the result for `COc1cc(C(=O)N(Cc2ccc(N(C)C)cc2)C2CCS(=O)(=O)C2)cc(OC)c1OC` (stereo unspecified) reads -6.11% [at 11.4 µM] (inactive).

For the compound `CCN(c1ccccc1)S(=O)(=O)c1ccc(NC(=O)C(C)(C)C)cc1`, the “activity change, negative = inhibition” value was -16% (inactive). Still for that read-out and setting: the result for `Cc1ccc2c(Cl)c(C(=O)NCCCn3ccnc3)sc2c1` reads -35.4% (inactive). `O=C(COc1ccc(Cl)cc1)Nc1ccccc1OCc1cc(=O)n2ccccc2n1`: the “activity change, negative = inhibition” value was -2.6% (inactive).

Consider `COC(=O)/C=C\C(=O)Nc1cccc([N+](=O)[O-])c1`, for which the Potency is 17.8 µM (active). Still for that read-out and setting: for `CCN(CC)S(=O)(=O)c1nnc(NC(=O)COc2ccccc2Cl)s1` the value was 31.6 µM (active). In the case of `COc1cccc(/C=N\NC(=O)C2=NNC(=O)C2C)c1O` (stereo unspecified), the Potency was 56.2 µM (active). Consider `Cc1ccccc1NC(=O)Cn1c(=O)n(CCc2ccccc2)c(=O)c2ccccc21`, for which the “activity change, negative = inhibition” value was -13% (inactive). Still for that read-out and setting: for `Cc1nc2ccn(Cc3cccs3)c(=O)c2cc1C(=O)NCc1ccc(Cl)cc1` the value was -15.3% (inactive); for `CCOC(=O)c1oc2ccc(S(=O)(=O)n3nc(-c4ccccc4OC)cc3N)cc2c1C`, -22.2% (inactive). Still for that read-out and setting: the result for `Cc1ccc(CSc2nc3ccsc3c(=O)n2CCC(C)C)cc1` reads 49% (inactive).
